Source: PubChem BioAssay (NCATS)
Records with an inconclusive call do not appear. The source made the active and inactive calls. Calls follow the shape of the dose curve; as a rule, active = well fitted inhibition curve with a large enough effect; inconclusive = small, poorly fitted or top-dose-only effect; inactive = flat fitted curve, though single readings scatter.

Legend:
[1] = system: P94_40; experiment: qHTS profiling for inhibitors of Plasmodium falciparum proliferation (AID 504749);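 also: 0% = DMSO vehicle and full inhibition = artemisinin control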; conditions: P. falciparum in erythrocytes, SYBR Green DNA, 72 h; series mostly up to 28.7 µM
Method in brief: (§1)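 SYBR Green fluorescence (ex 485 nm, em 535 nm) reports parasite DNA after 72 h compound exposure of infected red cells at 0.3% parasitemia, 2.5% hematocrit; signal normalized to 0.29 uM artemisinin and vehicle wells.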

[2] = system: PAD; experiment: as above; conditions: P. falciparum in erythrocytes, SYBR Green DNA, 72 h; series mostly up to 28.7 µM
Method in brief: as §1

[3] = system: PC15; experiment: as above; conditions: P. falciparum in erythrocytes, SYBR Green DNA, 72 h; series mostly up to 28.7 µM
Method in brief: as §1

[4] = system: PC26; experiment: as above; conditions: P. falciparum in erythrocytes, SYBR Green DNA, 72 h; series mostly up to 28.7 µM
Method in brief: as §1

[5] = system: PC49; experiment: as above; conditions: P. falciparum in erythrocytes, SYBR Green DNA, 72 h; series mostly up to 28.7 µM
Method in brief: as §1

[6] = system: SC27B; experiment: as above; conditions: P. falciparum in erythrocytes, SYBR Green DNA, 72 h; series mostly up to 28.7 µM
Method in brief: as §1

[7] = system: TAB109; experiment: as above; conditions: P. falciparum in erythrocytes, SYBR Green DNA, 72 h; series mostly up to 28.7 µM
Method in brief: as §1

[8] = system: TAB113; experiment: as above; conditions: P. falciparum in erythrocytes, SYBR Green DNA, 72 h; series mostly up to 28.7 µM
Method in brief: as §1

[9] = system: TAB165; experiment: as above; conditions: P. falciparum in erythrocytes, SYBR Green DNA, 72 h; series mostly up to 28.7 µM
Method in brief: as §1

[10] = system: W2; experiment: as above; conditions: P. falciparum in erythrocytes, SYBR Green DNA, 72 h; series mostly up to 28.7 µM
Method in brief: as §1

[11] = system: CRL-7250; experiment: Cytotoxic Profiling of Annotated Libraries Using Quantitative High-Throughput Screening (AID 1296008); conditions: Five cell lines viability, CellTiter-Glo ATP luminescence, 48-72 h; stronger effect = lower value; as to max response: % is scaled to controls: 0 for no effect and ±100 for the full control effect
Method in brief: (§2)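 Cells exposed to compounds for 48 or 72 hr at 37 degrees Celsius. Viability read as ATP-coupled luminescence with CellTiter-Glo after 10 min at room temperature.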

[12] = system: HEK293; experiment: as above; conditions: Five cell lines viability, CellTiter-Glo ATP luminescence, 48-72 h; stronger effect = lower value
Method in brief: as §2

[13] = system: HaCat; experiment: as above; conditions: Five cell lines viability, CellTiter-Glo ATP luminescence, 48-72 h; stronger effect = lower value
Method in brief: as §2

[14] = system: KB-3-1; experiment: as above; conditions: Five cell lines viability, CellTiter-Glo ATP luminescence, 48-72 h, stronger effect = lower value
Method in brief: as §2

[15] = system: NIH3T3; experiment: as above; conditions: Five cell lines viability, CellTiter-Glo ATP luminescence, 48-72 h; stronger effect = lower value
Method in brief: as §2

[16] = system: HACAT; experiment: qHTS assay to identify novel small-molecules to repurpose for Merkel cell carcinoma treatment (AID 1296009); conditions: MCC and control cell lines, CellTiter-Glo viability, 72 h; at 44.8 µM (top of the series) unless noted
Method in brief: (§3)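 CellTiter-Glo luminescence after 72 hr compound exposure at 37 degree celsius gave cell viability. Libraries NPC and MIPE were run as 8- and 11-point dose responses; RLUs normalized to DMSO (negative) and no-cell (cytotoxicity) controls.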

[17] = system: MCC-13; experiment: as above; conditions: MCC and control cell lines, CellTiter-Glo viability, 72 h; series mostly up to 46 µM
Method in brief: as §3

[18] = system: MCC-26; experiment: as above; conditions: MCC and control cell lines, CellTiter-Glo viability, 72 h; series mostly up to 46 µM
Method in brief: as §3

[19] = system: MKL-1; experiment: as above; conditions: MCC and control cell lines, CellTiter-Glo viability, 72 h; series mostly up to 46 µM
Method in brief: as §3

[20] = system: HEK293T; experiment: as above; conditions: MCC and control cell lines, CellTiter-Glo viability, 72 h; at 44.8 µM (top of the series) unless noted
Method in brief: as §3
Also: nearly all actives have a fitted effect of over 60% in size.

CC(=O)NS(=O)(=O)c1ccc(N)cc1
inactive: Potency [1] | Potency [2] | Potency [3] | Potency [4] | Potency [5] | Potency [6] | Potency [7] | Potency [8] | Potency [9] | Potency [10] | max response [11] -3.19% | max response [12] -5.52% | outcome [13] | max response [14] 3.12% | max response [15] -1.48% | outcome [16] | outcome [17] | outcome [18] | outcome [19]

CC[N+](C)(CC)CCOC(=O)C1c2ccccc2Oc2ccccc21
inactive: Potency [1] | Potency [2] | Potency [3] | Potency [4] | Potency [5] | Potency [6] | Potency [7] | Potency [8] | Potency [10] | outcome [11] | max response [12] -9.27% | outcome [13] | max response [14] 56.3% | max response [15] 2.85% | outcome [16] | outcome [17] | outcome [18] | outcome [19]

CN(C/C=C/C#CC(C)(C)C)Cc1cccc2ccccc12
inactive: Potency [2] | Potency [3] | Potency [4] | Potency [5] | Potency [6] | Potency [7] | Potency [8] | Potency [9] | max response [11] -11.8% | max response [12] -4.51% | outcome [13] | max response [14] -0.279% | max response [15] 2.57% | outcome [16] | outcome [17] | outcome [18] | outcome [19]

Cc1cc(C)c(NC(=O)CN(CC(=O)O)CC(=O)O)c(C)c1Br
inactive: Potency [3] | Potency [4] | Potency [5] | Potency [10] | max response [11] -2.84% | max response [12] -7.54% | outcome [13] | max response [14] 14.1% | max response [15] -1.07% | outcome [16] | outcome [17] | outcome [18] | outcome [19]

CCCNC(C)(C)COC(=O)c1ccccc1
inactive: Potency [1] | Potency [2] | Potency [3] | Potency [5] | Potency [6] | Potency [7] | Potency [8] | Potency [9] | max response [11] -0.75% | max response [12] 3.12% | outcome [13] | max response [14] 0.448% | max response [15] 4.95% | outcome [16] | outcome [17] | outcome [18] | outcome [19]

O=C(O)CCC(=O)O
inactive: Potency [1] | Potency [2] | Potency [3] | Potency [4] | Potency [5] | Potency [6] | Potency [7] | Potency [8] | Potency [9] | Potency [10] | max response [11] 3.26% | max response [12] 3.09% | outcome [13] | max response [14] 7.68% | max response [15] -0.925% | outcome [16] | outcome [17] | outcome [18] | outcome [19]

O=c1[nH]c(=O)c2ccccc2o1
inactive: Potency [1] | Potency [2] | Potency [3] | Potency [4] | Potency [5] | Potency [6] | Potency [7] | Potency [8] | Potency [9] | Potency [10] | outcome [11] | max response [12] 1.22% | outcome [13] | max response [14] -4.12% | max response [15] -16.8% | outcome [16] | outcome [17] | outcome [18] | outcome [19]

C=CCNC(N)=S
inactive: Potency [1] | Potency [2] | Potency [3] | Potency [4] | Potency [5] | Potency [6] | Potency [7] | Potency [8] | Potency [9] | Potency [10] | max response [11] -5.07% | max response [12] -1.79% | outcome [13] | max response [14] -9.92% | max response [15] 4.81% | outcome [16] | outcome [17] | outcome [18] | outcome [19]

COc1ccc(C(=O)NCc2ccc(OCCN(C)C)cc2)cc1OC
inactive: Potency [1] | Potency [2] | Potency [3] | Potency [4] | Potency [5] | Potency [6] | Potency [7] | Potency [8] | Potency [9] | Potency [10] | outcome [11] | max response [12] -0.933% | outcome [13] | max response [14] 3.28% | max response [15] -3.79% | outcome [16] | outcome [17] | outcome [18] | outcome [19]

OCc1ccc(Cl)cc1Cl
inactive: Potency [1] | Potency [2] | Potency [3] | Potency [4] | Potency [5] | Potency [6] | Potency [7] | Potency [8] | Potency [9] | Potency [10] | outcome [11] | max response [12] -6.19% | outcome [13] | max response [14] -1.05% | outcome [15] | outcome [16] | outcome [17] | outcome [18] | outcome [19]

COc1ccccc1OC(=O)Oc1ccccc1OC
inactive: Potency [1] | Potency [2] | Potency [3] | Potency [4] | Potency [5] | Potency [6] | Potency [7] | Potency [8] | Potency [9] | Potency [10] | outcome [11] | max response [12] -4.48% | outcome [13] | max response [14] -6.45% | max response [15] 0.277% | outcome [16] | outcome [17] | outcome [18] | outcome [19]

O=C(O)c1ccccc1OP(=O)(O)O
inactive: Potency [1] | Potency [2] | Potency [3] | Potency [4] | Potency [5] | Potency [6] | Potency [7] | Potency [8] | Potency [9] | Potency [10] | max response [11] 3.34% | max response [12] 2.49% | outcome [13] | max response [14] 12.4% | max response [15] 3.2% | outcome [16] | outcome [17] | outcome [18] | outcome [19]

CCOC(=O)[C@H](CCc1ccccc1)N[C@@H](C)C(=O)N1Cc2cc(OC)c(OC)cc2C[C@H]1C(=O)O
inactive: outcome [11] | outcome [12] | max response [13] 2.61% | max response [14] -3.37% | max response [15] 2.92% | outcome [20] | outcome [17] | outcome [18] | outcome [19]

CCCCCCCCCCCCCCCCC(C(=O)O)C(O)(CC(=O)O)C(=O)O (stereo not drawn)
inactive: Potency [1] | Potency [2] | Potency [3] | Potency [4] | Potency [5] | Potency [6] | Potency [7] | Potency [8] | Potency [9] | outcome [11] | outcome [12] | max response [13] 2.76% | max response [14] 6.88% | max response [15] 0.574% | outcome [20] | outcome [17] | outcome [18] | outcome [19]

CC(=O)Nc1ccc(C(=O)O)cc1
inactive: Potency [1] | Potency [2] | Potency [3] | Potency [4] | Potency [5] | Potency [6] | Potency [7] | Potency [8] | Potency [9] | Potency [10] | max response [11] -0.409% | outcome [12] | max response [13] 3.25% | max response [14] -6.78% | max response [15] -2.27% | outcome [20] | outcome [17] | outcome [18] | outcome [19]

C[C@H]1COc2c(C3(N)CC3)c(F)cc3c(=O)c(C(=O)O)cn1c23
inactive: Potency [1] | Potency [2] | Potency [3] | Potency [4] | Potency [5] | Potency [6] | Potency [7] | Potency [8] | Potency [9] | max response [11] 2.54% | max response [12] 4.33% | outcome [13] | max response [14] 14.4% | max response [15] 1.93% | outcome [16] | outcome [17] | outcome [19]

COc1ccccc1Oc1c(NS(=O)(=O)c2ccc(C(C)(C)C)cc2)nc(-c2ncccn2)nc1OCCO
inactive: Potency [1] | Potency [2] | Potency [3] | Potency [4] | Potency [5] | Potency [6] | Potency [7] | max response [11] -3.53% | max response [12] -4.43% | outcome [13] | max response [14] -7.61% | outcome [15] | outcome [16] | outcome [18] | outcome [19]

Cc1c(NC(=O)c2cccnc2)c(=O)n(-c2ccccc2)n1C
inactive: Potency [1] | Potency [2] | Potency [3] | Potency [4] | Potency [5] | Potency [6] | Potency [7] | Potency [8] | Potency [9] | Potency [10] | max response [11] -9.05% | max response [12] 0.504% | outcome [13] | max response [14] -0.639% | outcome [15] | outcome [16] | outcome [17] | outcome [19]
